Test results from PubChem BioAssay AID2685 (National Center for Advancing Translational Sciences (NCATS), 2010).
The whole screen tested about 320,000 compounds, of which about 2,100 (0.66%) were called active. Inconclusive results (about 53%) are left out. Calls follow the shape of the dose curve; as a rule, active = well fitted inhibition curve with a large enough effect in the signal ratio, with a control signal flat (not every such curve was filed as active); inconclusive = small, poorly fitted or top-dose-only effect, or effect the other way, or a change in a side signal; inactive = flat fitted curve, though single readings scatter; the % refers to the signal ratio. The entries come from a sample that favours actives as a whole.

Assay: qHTS Assay for Lipid Storage Modulators in Drosophila S3 Cells;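 as to cell number change: cells counted by Cell Tracker Red CMTPX staining in the red channel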
Conditions: BODIPY lipid droplet fluorescence, 18-24 h, cells fed with added oleic acid; cell number change: measured here: cell count max response; series mostly up to 46.1 µM
How it was run: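 Laser-scanning cytometry quantifies lipid droplet accumulation (500–530 nm total intensity; droplet/cell object ratio) in oleic acid-fed (400 uM added) Drosophila S3 cells treated with a concentration series. 20 uM Triacsin C defined 100% inhibition.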
Potency is read from the fitted curve at half-maximal effect.

Compound | Potency | cell number change
COc1ccc(NC(=O)C2CCN(S(C)(=O)=O)CC2)cc1OC | inactive | 11.1%
O=C(O)c1c2c(nc3ccc(F)cc13)CCC2 | inactive | -14.4%
CCN(CC)S(=O)(=O)c1cccc(NC(=O)c2ccc(SC)cc2OC)c1 | inactive | 22.2%
O=C(NC1CCCCC1)C1CCCN(S(=O)(=O)c2ccc(F)cc2)C1 (stereo not given) | inactive | 2.52%
CC(CC(=O)N1CCN(c2ccccc2)CC1)S(=O)(=O)c1ccc2c(c1)NC(=O)CS2 (stereo not given) | inactive | -1.91%
CCN(c1ccccc1)S(=O)(=O)c1ccc(OC)c(NC(=O)CN2C(=O)NC(C)(C)C2=O)c1 | inactive | -3.73%
CC(C)Oc1ccc(C(=O)N2CCN(C(=O)c3ccco3)CC2)cc1 | inactive | 19.8%
Cc1cccc(NC(=O)c2ccc3c(=O)n(CC4CCCO4)c(=S)[nH]c3c2)c1 (stereo not given) | 2.91 µM (active) | 0.855%
C[C@@H]1CCC(=O)N(C[C@@H](C)CSc2ccccc2)CC1 | inactive | 11.7%
CCOc1ccc2nc(SCC(=O)Nc3ccc4c(c3)OCCO4)[nH]c2c1 | inactive | -1.86%
Cc1nn(Cc2ccc(Cl)cc2)c(C)c1NC(=O)CCCn1nc([N+](=O)[O-])c(Cl)c1C | inactive | -11.8%
CN(c1ccc(C(=O)N2CCCCC2)cc1)S(=O)(=O)c1ccccc1 | inactive | -27%
Cc1nn(CC(=O)OCC(=O)Nc2c(C(C)C)cccc2C(C)C)c(C)c1[N+](=O)[O-] | inactive | 13.1%
COC(=O)c1cc(OC)c(OC)c(OC)c1N | inactive | 7.54%
Cc1ccc(C)n1NC(=O)c1cccc(Cl)c1 | 20.6 µM (active) | 
COc1ccccc1/C=C/C(=O)OCC(=O)NCc1ccco1 | inactive | 4.89%
COc1ccc(NC(=O)CN2CCN(CC(=O)Nc3ccc(F)cc3)CC2)c(OC)c1 | 18.4 µM (active) | 21.1%
CC(C)N(Cc1nc(-c2ccccc2)no1)C(=O)C(C)(C)C | inactive | 
O=C(NCC1CCCCC1)c1cccc(S(=O)(=O)N2CCCC2)c1 | inactive | 3.1%
CCCOc1ccc(/C=C/C(=O)N2CCN(c3ccccn3)CC2)cc1 | inactive | -20.8%
CC(C)CCNC(=O)C1CCCN1C(=O)NC1CCCCC1 (stereo not given) | inactive | -5.55%
COc1ccc(CNC(=O)CCC(=O)Nc2nnc(CC(C)C)s2)cc1 | inactive | 5.14%
COc1ccc(CSc2nnc(CNS(C)(=O)=O)o2)cc1 | inactive | 8.09%

Compound | Potency | cell number change
Oc1ccc2ccccc2c1N=Nc1ccc(F)cc1 | 5.8 µM (active) | -18.6%
CCCC(=O)CN1C(=O)C2(OCCO2)c2ccccc21 | inactive | -15.8%
CCOc1cc(C(c2c(C)[nH][nH]c2=O)c2c(C)[nH][nH]c2=O)ccc1OS(=O)(=O)c1ccc(C)cc1 | inactive | 16%
COc1cc2c(cc1OC)CN(c1ccc(-c3ccccc3OC)nn1)CC2 | inactive | -18%
CCC(C)(C)n1nnnc1C(c1cccc(C#N)c1)N1CCN(c2cccc(C)c2C)CC1 (stereo not given) | inactive | 0.845%
Cc1ccc(OCc2nnc(SCC(=O)NC3CCCCC3)n2C)cc1 | inactive | 20.5%
CCOc1ccc(NC(=O)[C@@H](NC(=O)c2ccco2)C(C)C)cc1 | inactive | 4.17%
S=c1[nH]nc(COc2ccc3ccccc3c2)o1 | inactive | -7.51%
CCc1ccc(NC(=S)N(CCN2CCOCC2)Cc2ccccc2F)cc1 | inactive | 13.9%
COc1ccc(C(=O)Nc2ccccc2N2CCN(C(=O)c3ccccc3)CC2)cc1Br | 14.6 µM (active) | -6.04%
Cc1cc(C)nc(SCC(N)=O)n1 | inactive | 14.6%
CC(NS(=O)(=O)c1ccc(OCC(=O)NCc2ccncc2)cc1)c1ccccc1 (stereo not given) | inactive | 0.901%
COc1cccc(OCc2cc(C(=O)N3CCN(C(C)=O)CC3)no2)c1 | inactive | 19%
COc1cccc(CNC(=O)C2CCCN(c3ncnc4c3nc3n4CCCCC3)C2)c1 (stereo not given) | inactive | 
CC1CCN(C(=O)C2CCCN(c3ncnc4c3nc3n4CCCCC3)C2)CC1 (stereo not given) | inactive | -11.2%
CCOc1cccc(OCCn2cnc3ccccc3c2=O)c1 | inactive | 10.8%
CC(NC(=O)c1ccco1)c1nc(-c2ccc(C(C)(C)C)cc2)no1 (stereo not given) | inactive | -0.87%
CCc1cc(=O)oc2c3c(cc(OCC(=O)NCc4ccncc4)c12)OC(C)(C)CC3 | inactive | 18.3%
CCN(Cc1ccncc1)C(=O)CSc1ccc2ccccc2c1 | inactive | 
COc1ccc(/C=C2\SC(=S)N(CCCC(=O)N3CCN(C)CC3)C2=O)cc1 | inactive | -9.52%
CS(=O)(=O)N(CC(=O)Nc1ccccc1-c1ccccc1)c1ccccc1 | inactive | 6.57%
CCN(CC)c1ccc(C=C2C(=O)OC(c3ccccc3)OC2=O)cc1 (stereo not given) | inactive | 18.7%
COc1ccc(C(=O)NCc2nnc(SCC(=O)N3CCCC3)o2)cc1 | inactive | 

Compound | Potency | cell number change
CCCOc1ccc(S(=O)(=O)NNC(=O)c2cc3ccccc3o2)cc1 | inactive | -21.5%
CCc1ccc2[nH]c3nc(SCC(=O)NCC4CCCO4)nnc3c2c1 (stereo not given) | inactive | 8.06%
COC1=C/C(=C/c2c(N)n3nc(CC(=O)N4CCCCC4)sc3nc2=O)C=CC1=O | 14.6 µM (active) | -9.68%
Cc1ccc(C(=O)OCC(=O)N2CCOCC2)cc1 | inactive | -0.794%
Cc1ccc(OCCOC(=O)c2cc(S(=O)(=O)N3CCCCC3)ccc2N2CCOCC2)cc1 | 5.17 µM (active) | -27%
O=C(O)CC1S/C(=N/N=C/c2ccc(Br)cc2)N(c2ccccc2)C1=O (stereo not given) | inactive | -1.06%
COc1ccc(Nc2c3c(nc4ccc(C)cc24)CCC3)cc1 | 20.6 µM (active) | 0.901%
Cc1ccc(OCC(=O)N2CCN(C(=O)Cc3ccccc3)CC2)cc1 | inactive | 24.1%
Cc1cccc(C)c1OCc1cc(C(=O)N2CCC(c3ccncc3)CC2)no1 | inactive | -16.1%
CCn1cc([N+](=O)[O-])c(C(=O)N2CCCC2)n1 | 29.1 µM (active) | -10.5%
CCN(CC)CCN1C(=O)C2C(C(=O)Nc3ccc(C(C)C)cc3)C3C=CC2(O3)C1C(=O)NC1CCCCC1 (stereo not given) | inactive | 1.35%
CCOC(=O)CNC(=O)c1sc(NC(=O)c2ccccc2)nc1C | inactive | -2.79%
Cc1ccc(-c2csc3ncnc(N4CCN(c5ccccc5O)CC4)c23)cc1 | inactive | 7.78%
CCOC(=O)CN(C(=O)COc1nc(C)cc(C)c1C#N)c1cccc(Cl)c1 | inactive | 6.09%
CCc1ccc(NC(=O)CN2C(=O)CC(C)S(=O)(=O)c3ccccc32)cc1 (stereo not given) | 20.6 µM (active) | 4.2%
COc1ccc(-n2c(SCC(=O)NCC3CCCO3)nc3c([nH]c4ccccc43)c2=O)cc1OC (stereo not given) | inactive | -13.6%
CCOc1ccc(/C=C2/Sc3ccc(C(=O)N4CCOCC4)cc3N(C)C2=O)cc1OC | 20.6 µM (active) | -3.07%
O=S(=O)(Nc1ccc2cn[nH]c2c1)c1ccc(Cl)cc1 | inactive | 
CC(=O)c1c(C)[nH]c(C(=O)OCCCCN2C(=O)c3ccccc3C2=O)c1C | 0.58 µM (active) | -18.3%
N#CCOc1ccccc1/C=C/c1nc2ccccc2c(=O)[nH]1 | 0.82 µM (active) | 5.41%
Cc1cc(CN2CCCC(N3CCc4ccccc4C3)C2)cc(C)c1O (stereo not given) | inactive | -2.22%
Nc1nc(N)nc(-c2cc([N+](=O)[O-])ccc2O)n1 | inactive | -17.3%
COc1cc2c(cc1OC)C(c1ccccc1)N(C(=O)c1cccc(S(C)(=O)=O)c1)CC2 (stereo not given) | inactive | 14.6%

Compound | Potency | cell number change
Cc1ccc(NC(=O)c2cc(S(=O)(=O)NCCC3=CCCCC3)ccc2F)cc1 | inactive | -3.48%
CCC(C)Oc1nc2c(c(=O)n(C)c(=O)n2C)n1C (stereo not given) | inactive | 14.8%
CN(C)C(CNC(=O)CN1C(=O)NC2(CCc3ccccc32)C1=O)c1ccco1 (stereo not given) | inactive | 6.97%
O=C(O)c1ccc(COc2ccc([N+](=O)[O-])cc2)o1 | inactive | 
CCOC(=O)CCN | inactive | 3.17%
COc1ccc(OC)c(S(=O)(=O)N2CCC(C(=O)N3CCOCC3)CC2)c1 | inactive | 23.2%
CCCc1cc(=O)c2c(O)cccc2o1 | inactive | -3.96%
Cc1cccc(Oc2ncnc(N)c2[N+](=O)[O-])c1C | inactive | 1.6%
CCCCn1c(-c2ccc(C(C)(C)C)cc2)nc2cc3[nH]c(=O)c(C(C)C)nc3cc21 | inactive | -12.9%
O=[N+]([O-])c1ccc(-c2ccc(S(=O)(=O)N3CCOCC3)cc2)cc1 | inactive | -1.81%
Cc1ccc(C(=O)NCCn2cc(SCC(=O)Nc3cc(C)on3)c3ccccc32)cc1 | inactive | 
CC(=O)c1sc2nsc(SCCN3CCCC3)c2c1N | inactive | 7.13%
COc1cc(/C=C(/C#N)C(=O)NCc2ccccc2)cc(OC)c1OC | inactive | -27.2%
Cc1[nH]c2ccccc2c1C(=O)C(=O)N1CCN(c2ccccc2)CC1 | inactive | 8.19%
Cc1cc(=O)[nH]c(SCC2(O)C3CC4CC(C3)CC2C4)n1 (stereo not given) | 29.1 µM (active) | -7.4%
CC[n+]1c(/C=C/N(C)c2ccccc2)oc2ccc(F)cc21 | 25.9 µM (active) | 6.99%
CCN(C(=O)COC(=O)COc1ccc2c(C)cc(=O)oc2c1)C1CCS(=O)(=O)C1 (stereo not given) | 0.0461 µM (active) | -49.7%
O=c1oc(-c2cccs2)nc2scc(-c3cccs3)c12 | 14.6 µM (active) | -10.7%
CCCC1CC(CCc2ccccc2)OS(=O)(=O)N1 (stereo not given) | inactive | 22.3%
CCC(Sc1nc(C)cc(C)n1)C(=O)Nc1nccs1 (stereo not given) | 2.06 µM (active) | -0.54%
Cc1[nH]c2ccccc2c1/C=C(\C#N)C(=O)NC1CC1 | inactive | 
COc1ccc(/C=N/NC(=O)CCn2nc(C)cc2C)cc1 | inactive | 9.01%
O=C(Nc1cc(=O)[nH]c2ncnn12)c1ccccc1 | inactive | -8.14%
